Consider six compounds from PubChem BioAssay.

Experiment [1] concerns Plasmodium falciparum Sir2 (PF13_0152, Sir2A). The experiment in a line: Plasmodium falciparum Sir2A binding compounds – biochemical, small-molecule microarray, 635 nm fluorescence, primary screen (AID 1098).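 Also: score merges spot fluorescence intensity with its signal-to-noise ratio.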 Conditions: fluorescence 635 nm, higher = more signal.
A short description of experiment [2]: probe aDKK1 binding to arrayed compounds – biochemical, biotinylated probe, 635/667 nm fluorescence, primary screen (AID 1099).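 Also: score merges 667nm spot fluorescence with signal to noise across triplicate slides.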 Particulars: small-molecule microarray, higher = more signal.
Experiment [3] in a line: probe aCHRDL2 binding to arrayed compounds – biochemical, biotinylated probe, 635/667 nm fluorescence, primary screen (AID 1100). Particulars: small-molecule microarray, higher = more signal.
Experiment [4] in a line: change in splice reporter luminescence, either direction, cell-based, HEK293, spliceosome inhibition project, primary screen (AID 1101).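 Also: HEK293 cells carrying a splicing-competent luciferase reporter gene; test concentration not given here.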 Conditions: HEK293 splicing luciferase reporter, 24 h, higher = more signal, called active from +8 up or from −8 down. A general note: Reporter assays use an easily measured gene product as a stand-in for the process of interest.
For experiment [5], the target named is Fibroblast growth factor 10 (Homo sapiens) (UniProt O15520). Briefly: compounds binding fibroblast growth factor 10 – biochemical, small-molecule microarray, 635 nm fluorescence, primary screen (AID 1102). Particulars: FGF10 binding, fluorescence 635 nm, higher = more signal.
Experiment [6] concerns glycogen synthase kinase-3 (GSK3A per assay name; protocol says GSK3B). The experiment in a line: compounds binding glycogen synthase kinase-3 – biochemical, small-molecule microarray, 635 nm fluorescence, GSK3A, primary screen (AID 1103). Also: the record names both GSK3A and GSK3B. Conditions: fluorescence 635 nm, higher = more signal.
The target of experiment [7] is Epidermal growth factor receptor (Homo sapiens) (UniProt P00533). Briefly: compounds binding epidermal growth factor receptor – biochemical, small-molecule microarray, 635 nm fluorescence, primary screen (AID 1104).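 Also: score merges 667 nm emission intensity with spot signal to noise over triplicate slides.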 Conditions: EGFR binding, higher = more signal.
Experiment [8] concerns the target Follistatin-related protein 3 (Homo sapiens) (UniProt O95633). The experiment in a line: compounds binding follistatin-related protein 3 – biochemical, small-molecule microarray, 635 nm fluorescence, primary screen (AID 1105).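 Also: score merges emission near 667 nm and signal to noise per printed spot across three slides.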 Conditions: FSTL3 binding, higher = more signal.
Experiment [9] concerns the target Dickkopf-related protein 1 (Homo sapiens) (UniProt O94907). Briefly: small molecules binding DKK1 protein – biochemical, small-molecule microarray, 635 nm fluorescence scan, primary screen (AID 1106).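 Also: score merges emission near 667 nm with signal to noise over three replicate slides.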 Conditions: higher = more signal.
Experiment [10] concerns Inhibin beta A chain (activin A). Briefly: small molecules binding activin A – biochemical, small-molecule microarray, 635 nm fluorescence scan, primary screen (AID 1107).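 Also: mouse activin A protein probed at 4.33 µg/mL on printed slides; score merges bound-protein fluorescence near 667 nm with spot signal-to-noise.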 Conditions: INHBA, higher = more signal.
Experiment [11] deals with Human papillomavirus type 1a protein E7 (residues 44-93). Briefly: small molecules binding HPV E7 44-93 – biochemical, small-molecule microarray, residues 44-93, 635 nm fluorescence, primary screen (AID 1108).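 Also: E7 fragment applied at 1 µg/mL in TBST for 1 h at 4 C; score combines spot fluorescence with its signal to noise ratio.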 Conditions: fluorescence 635 nm, higher = more signal.
Experiment [12] can be described thus: hepatitis C replication reporter changes, two-sided – Huh7 cells, luciferase reporter, HCV replication inhibitor project, primary screen (AID 1109).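 Also: huh7 hepatoma cells harbouring a luciferase neomycin HCV replicon reporter; luciferase luminescence as measure of HCV replicon replication; test concentration not given here.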 Conditions: Huh7 HCV replicon luciferase reporter, 48 h; higher = more signal.
Experiment [13] deals with Left-right determination factor 2 (Homo sapiens) (UniProt O00292). The experiment in a line: small molecules binding LEFTY2 protein – biochemical, small-molecule microarray, 635 nm fluorescence scan, primary screen (AID 1110). Conditions: higher = more signal.
Experiment [14] has as its target Calmodulin-1 (Homo sapiens) (UniProt P0DP23). The experiment in a line: small molecules binding calmodulin-1 with EGTA – biochemical, small-molecule microarray, Cy5-labelled CALM1, profiling panel (AID 1111).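 Also: labelled calmodulin applied in Tris saline Tween buffer holding calcium plus EGTA and DTT.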 Particulars: Cy5-CALM1 binding fluorescence, higher = more signal.
Experiment [15] has the same target. Briefly: small molecules binding Ca-loaded calmodulin-1 – biochemical, small-molecule microarray, Cy5-labelled CALM1, plus calcium, artefact control for SMM control-protein annotation, profiling panel (AID 1112).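 Also: score merges spot fluorescence with signal to noise from triplicate slides.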 Conditions: Cy5-CALM1 binding fluorescence, higher = more signal.
Experiment [16] is described as follows: probe aWnt5a binding to arrayed compounds – biochemical, biotinylated probe, 635/667 nm fluorescence, primary screen (AID 1113).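 Also: score merges 667 nm fluorescence intensity with signal-to-noise per printed feature.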 Conditions: small-molecule microarray, higher = more signal.
A short description of experiment [17]: probe aShh binding to arrayed compounds – biochemical, biotinylated probe, 635/667 nm fluorescence, primary screen (AID 1114).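 Also: probe is biotin-labelled aShh protein from a stem cell growth factor screen; measures binding of labelled protein to compounds printed on the slide; score merges feature fluorescence at 667 nm with signal-to-noise.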 Conditions: small-molecule microarray, higher = more signal.
Experiment [18] can be described thus: probe aNog binding to arrayed compounds – biochemical, biotinylated probe, 635/667 nm fluorescence, primary screen (AID 1115).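 Also: probe is biotinylated aNog protein used at 0.15 µg/mL for 1 h at 4 C; z-score combines 667 nm fluorescence of each spot with its signal to noise.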 Particulars: small-molecule microarray, higher = more signal.
For experiment [19], the target named is Torsin-1A-interacting protein 1 (Homo sapiens) (UniProt Q5JTV8). Briefly: compound microarray binding of lysate hLAP1 – cell lysate, small-molecule microarray, COS7 lysate, 635/667 nm fluorescence, primary screen (AID 1116). Particulars: 635 nm fluorescence, higher = more signal.
The target of experiment [20] is Alpha-bungarotoxin (Bungarus multicinctus) (UniProt P60615). The experiment in a line: compounds binding labelled alpha-BTX control protein – biochemical, small-molecule microarray, Alexa647 label, 635/667 nm fluorescence, artefact control for SMM control protein annotation, profiling panel (AID 1117). Particulars: alpha-BTX-A647 binding fluorescence, higher = more signal.

Activity calls are given as the source filed them.

Chain of Alpha-bungarotoxin (Bungarus multicinctus) (P60615 whole entry, looked up): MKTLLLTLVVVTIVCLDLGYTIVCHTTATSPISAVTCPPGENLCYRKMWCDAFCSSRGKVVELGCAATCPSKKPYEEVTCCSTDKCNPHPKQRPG
Chain of Epidermal growth factor receptor (Homo sapiens) (P00533 whole entry, looked up): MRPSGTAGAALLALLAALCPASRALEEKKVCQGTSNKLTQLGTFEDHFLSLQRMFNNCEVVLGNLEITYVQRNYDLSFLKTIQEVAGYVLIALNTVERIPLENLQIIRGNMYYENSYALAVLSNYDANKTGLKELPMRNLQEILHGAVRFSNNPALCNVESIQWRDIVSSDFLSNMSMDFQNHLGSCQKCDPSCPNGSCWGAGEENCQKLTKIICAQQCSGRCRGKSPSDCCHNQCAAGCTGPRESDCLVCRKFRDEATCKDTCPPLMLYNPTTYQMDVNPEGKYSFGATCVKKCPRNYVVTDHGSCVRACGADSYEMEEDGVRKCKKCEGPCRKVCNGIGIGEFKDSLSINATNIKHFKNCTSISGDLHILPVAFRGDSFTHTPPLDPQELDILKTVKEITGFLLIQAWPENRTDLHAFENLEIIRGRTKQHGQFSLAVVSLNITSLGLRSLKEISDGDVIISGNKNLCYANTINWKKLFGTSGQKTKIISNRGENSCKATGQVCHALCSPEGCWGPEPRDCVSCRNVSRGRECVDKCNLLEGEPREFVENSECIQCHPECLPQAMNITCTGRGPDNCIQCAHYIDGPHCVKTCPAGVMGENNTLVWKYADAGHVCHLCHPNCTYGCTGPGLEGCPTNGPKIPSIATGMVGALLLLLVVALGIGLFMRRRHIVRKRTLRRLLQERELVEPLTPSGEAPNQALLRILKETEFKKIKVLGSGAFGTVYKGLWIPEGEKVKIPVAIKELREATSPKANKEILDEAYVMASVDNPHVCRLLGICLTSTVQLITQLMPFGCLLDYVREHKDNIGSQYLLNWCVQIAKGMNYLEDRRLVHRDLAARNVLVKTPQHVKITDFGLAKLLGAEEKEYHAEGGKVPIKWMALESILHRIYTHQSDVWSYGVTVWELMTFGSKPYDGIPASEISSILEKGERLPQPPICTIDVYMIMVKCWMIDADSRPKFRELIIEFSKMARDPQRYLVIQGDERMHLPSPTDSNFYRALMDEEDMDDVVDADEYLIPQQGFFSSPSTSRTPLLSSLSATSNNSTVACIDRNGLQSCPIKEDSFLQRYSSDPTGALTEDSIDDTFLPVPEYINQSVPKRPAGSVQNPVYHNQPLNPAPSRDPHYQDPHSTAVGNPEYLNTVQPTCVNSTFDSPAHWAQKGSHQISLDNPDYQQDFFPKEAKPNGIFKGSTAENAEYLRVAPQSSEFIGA
Chain of Dickkopf-related protein 1 (Homo sapiens) (O94907 whole entry, looked up): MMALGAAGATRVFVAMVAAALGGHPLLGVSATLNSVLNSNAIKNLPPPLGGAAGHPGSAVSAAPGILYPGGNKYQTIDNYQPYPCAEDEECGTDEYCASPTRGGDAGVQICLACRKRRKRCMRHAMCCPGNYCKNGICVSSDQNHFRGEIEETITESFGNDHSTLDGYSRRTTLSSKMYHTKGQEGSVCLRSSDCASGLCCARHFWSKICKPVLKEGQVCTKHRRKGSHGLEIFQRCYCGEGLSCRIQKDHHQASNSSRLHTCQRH
Chain of Left-right determination factor 2 (Homo sapiens) (O00292 whole entry, looked up): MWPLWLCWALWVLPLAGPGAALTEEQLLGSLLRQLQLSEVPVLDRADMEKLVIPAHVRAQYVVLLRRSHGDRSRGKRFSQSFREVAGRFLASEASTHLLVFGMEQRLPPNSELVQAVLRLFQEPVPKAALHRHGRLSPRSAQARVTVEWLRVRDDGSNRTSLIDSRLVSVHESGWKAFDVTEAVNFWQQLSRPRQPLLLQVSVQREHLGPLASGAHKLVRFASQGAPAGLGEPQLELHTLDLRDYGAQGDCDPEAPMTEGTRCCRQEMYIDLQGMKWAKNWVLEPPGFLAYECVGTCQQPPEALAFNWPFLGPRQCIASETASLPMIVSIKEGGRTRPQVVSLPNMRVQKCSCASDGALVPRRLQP
Chain of Torsin-1A-interacting protein 1 (Homo sapiens) (Q5JTV8 whole entry, looked up): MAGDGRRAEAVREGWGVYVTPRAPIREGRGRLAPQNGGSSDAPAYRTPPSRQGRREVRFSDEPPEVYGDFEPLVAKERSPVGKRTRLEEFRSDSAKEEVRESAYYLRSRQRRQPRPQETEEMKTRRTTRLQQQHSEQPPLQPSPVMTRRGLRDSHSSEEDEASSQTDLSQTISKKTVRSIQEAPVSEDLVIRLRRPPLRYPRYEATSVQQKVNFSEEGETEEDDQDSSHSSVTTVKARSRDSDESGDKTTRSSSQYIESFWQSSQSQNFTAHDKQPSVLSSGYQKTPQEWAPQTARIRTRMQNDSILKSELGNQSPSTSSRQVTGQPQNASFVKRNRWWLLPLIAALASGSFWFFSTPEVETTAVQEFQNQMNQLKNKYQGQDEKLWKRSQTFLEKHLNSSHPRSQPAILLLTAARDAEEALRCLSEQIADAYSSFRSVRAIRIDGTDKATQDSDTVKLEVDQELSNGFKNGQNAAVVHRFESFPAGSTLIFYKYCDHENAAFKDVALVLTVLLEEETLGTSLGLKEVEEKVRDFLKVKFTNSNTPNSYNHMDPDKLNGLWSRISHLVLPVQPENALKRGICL
Chain of Follistatin-related protein 3 (Homo sapiens) (O95633 whole entry, looked up): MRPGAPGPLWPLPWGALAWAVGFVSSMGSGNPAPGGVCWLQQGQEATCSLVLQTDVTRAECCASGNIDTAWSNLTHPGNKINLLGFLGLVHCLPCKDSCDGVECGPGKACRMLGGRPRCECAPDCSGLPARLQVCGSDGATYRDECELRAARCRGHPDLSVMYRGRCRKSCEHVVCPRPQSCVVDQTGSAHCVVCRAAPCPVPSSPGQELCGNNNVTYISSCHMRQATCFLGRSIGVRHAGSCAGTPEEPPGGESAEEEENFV
Chain of Fibroblast growth factor 10 (Homo sapiens) (O15520 whole entry, looked up): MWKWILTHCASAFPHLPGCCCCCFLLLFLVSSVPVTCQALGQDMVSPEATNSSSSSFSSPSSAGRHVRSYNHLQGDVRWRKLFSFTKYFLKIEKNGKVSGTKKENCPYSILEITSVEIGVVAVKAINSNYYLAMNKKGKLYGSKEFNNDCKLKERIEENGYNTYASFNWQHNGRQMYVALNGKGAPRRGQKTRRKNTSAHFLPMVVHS

As for `COCCOC(=O)N1C(=O)[C@@]2(c3cc(C#CC4=CCCCC4)ccc31)[C@H](c1ccccc1OCCO)N1[C@H](c3ccccc3)[C@H](c3ccccc3)OC(=O)[C@H]1[C@@H]2C(=O)Nc1nc2ccccc2s1`, the composite z-score in [1] was 1.09; in experiment [2], -0.148; in experiment [3], -0.226; in [5], 1.08; in experiment [6] it was 0.69; in experiment [7], 0.416. Also, the composite z-score in experiment [8] is 0.981; in experiment [9], 0.506; in [10], 0.936; in experiment [11], 1.33; in [13] it was 0.526; in [14] it was 1.36. Moreover, the composite z-score was 0.13 in experiment [15]; -0.0236 in experiment [16]; 0.0253 in experiment [17]; 0.904 in [18]; 0.666 in [19]; 1.48 in [20]. The z-score in experiment [4] is -1.62 (inactive); in [12], -2.23.
For `C[N+](C)(C)CCCC[C@@H]1NC(=O)[C@H]2C[C@@H](C(=O)NCCCCCCN)[C@@H](c3ccc(O)cc3)N2C1=O`, the composite z-score in experiment [1] was 1.38; in [2] it was 0.608; in experiment [3], 0.659; in [5], 0.687; in experiment [6] it was 1.3; in experiment [7] it was -0.397. For the same compound, the composite z-score was -0.0878 in experiment [8]; 0.0717 in experiment [9]; -0.695 in [10]; 1.17 in experiment [11]; 0.0608 in [13]; 0.756 in [14]. The composite z-score in experiment [15] was determined as 0.342; in experiment [16], 0.127; in [17], 0.541; in experiment [18] it was 0.0561; in [19], 0.567; in [20], 0.925. Moreover, the z-score in [4] is 0.587 (inactive); in experiment [12], -0.481.
For `CC(=O)NCCCC[C@@H]1NC(=O)[C@H]2C[C@@H](C(=O)NCCCC[N+](C)(C)C)[C@@H](c3cccc(OCCO)c3)N2C1=O`, the composite z-score in [1] was 0.0726; in [2] it was 0.186; in experiment [3], -0.201; in experiment [5], 1.37; in experiment [6], 0.536; in experiment [7], 1.17. Also, the composite z-score in experiment [8] is 1.54; in experiment [9], 1.83; in experiment [10] it was -0.416; in experiment [11] it was -0.194; in experiment [13] it was 1.47; in [14], -2.42. The composite z-score in [15] is -1.62; in experiment [16], 0.027; in experiment [17], 0.0121; in experiment [18] it was -0.122; in experiment [19], 1.04; in experiment [20], 0.604. Also, the z-score in experiment [4] is -0.307 (inactive); in [12] it was -1.08.
As to `COCCCNC(=O)[C@@]1(Cc2ccccc2CN=[N+]=[N-])N=C(c2ccc(OCCCO)cc2)O[C@H]1c1ccccc1`, the composite z-score in [1] was 1.06; in experiment [2], 0.432; in experiment [3] it was 0.825; in [5], 1.31; in experiment [6], 0.235; in experiment [7] it was -0.331. Further, the composite z-score in [8] is 0.561; in experiment [9], -0.497; in [10], 0.31; in [11], 1.47; in experiment [13] it was -0.0313; in experiment [14] it was 1.34. For the same compound, the composite z-score in [15] came to 0.475; in [16], 0.0257; in experiment [17] it was 0.313; in experiment [18], 0.999; in experiment [19], 1.62; in experiment [20] it was 1.52. Moreover, the z-score in experiment [4] was -0.645 (inactive); in experiment [12], -2.84.
Consider `NC(=O)NCC#Cc1ccc2c(c1)[C@]1(C(=O)N2)[C@H](C(=O)NC[C@H](O)c2ccccc2)[C@H]2C(=O)O[C@H](c3ccccc3)[C@H](c3ccccc3)N2[C@@H]1c1ccc(OCCO)cc1`, for which the composite z-score in [1] is 0.0395; in experiment [2], 0.72; in experiment [3] it was 0.879; in [5], 0.566; in experiment [6], 0.0382; in experiment [7] it was -0.464. Besides, the composite z-score in [8] was 0.0489; in experiment [9] it was -0.246; in [10], 1.04; in [11], 1.25; in experiment [13], -0.461; in experiment [14], 0.616. Moreover, the composite z-score is 0.541 in experiment [15]; -0.143 in experiment [16]; -0.0769 in experiment [17]; -0.418 in experiment [18]; 0.863 in experiment [19]; 1.43 in experiment [20]. The z-score was 0.822 (inactive) in experiment [4] and -1.22 in [12].
As to `CCOC(=O)C[C@H]1[C@H](OC(=O)c2ccccc2-c2ccccc2)[C@@H](NC(=O)c2ccc(-c3ccccc3)cc2)c2cc(OCCCO)ccc2N1C(=O)c1ccc2ccccc2n1`, the composite z-score in [1] is 0.533; in experiment [2], -0.293; in experiment [3], -0.0904; in experiment [5], 0.948; in experiment [6], 0.749; in experiment [7], 0.247. In addition, the composite z-score in experiment [8] came to 0.749; in [9], 0.204; in [10], 0.392; in experiment [11], 0.521; in experiment [13], 0.465; in experiment [14], 0.105. Moreover, the composite z-score in [15] was -0.09; in [16] it was -0.0445; in experiment [17], -0.0035; in experiment [18], 0.233; in experiment [19], -0.0823; in experiment [20] it was 1.86. Also, the z-score in experiment [4] is 0.224 (inactive); in experiment [12], -1.24.
